High-throughput results deposited in PubChem by National Center for Advancing Translational Sciences (NCATS).
HT1080 IDH1KD tx = qHTS for induction of synthetic lethality in tumor cells producing 2HG: qHTS for the HT-1080-IDH1KD cell line. HT-1080 IDH1 knockdown viability, ATP luminescence, 48 h. Potency, µM (series often up to 46.1 µM), hits mostly cytotoxic. 2% of 360,000 active. AID 686971, 2013
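Knockdown cells (IDH1KD HT-1080) received compounds 2 h after plating at 750 cells/well and were kept 48 h at 37 °C in 5% FBS RPMI. A CellTiter-Glo luminescence read gave % activity for curve fitting.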
HT1080NT lethal = qHTS for induction of synthetic lethality in tumor cells producing 2HG: qHTS for the HT-1080-NT fibrosarcoma cell line | HT-1080-NT fibrosarcoma viability, CellTiter-Glo ATP luminescence, 48 h | Potency, µM (titrated, usually from 46.1 µM), most hits filed as cytotoxic | 1.6% of 360,000 active | AID 686970, 2013;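 also: NT is the 2HG producing partner of a matched IDH1 knockdown line; nearly all actives have a fitted effect of over 55% in size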
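Toxicity toward the 2HG-producing NT line was scored as %Activity, normalised to DMSO and no-cell wells, from CellTiter-Glo luminescence after 48 hours' treatment.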
TDP1 cell noCPT = qHTS for Inhibitors of human tyrosyl-DNA phosphodiesterase 1 (TDP1): qHTS in cells in absence of CPT; DT40 Tdp1-/- hTDP1 cells, no CPT, ATP luminescence, 48 h; Potency, µM (titrated, usually from 46.2 µM), most hits filed as inhibitors; 15% of 420,000 active; also: nearly all actives have a fitted effect of over 55% in size
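Luminescent ATP content (CellTiter-Glo) served as the growth readout. Knockout chicken DT40 cells expressing human TDP1 were exposed to compounds without camptothecin for a minimum 48 hr at 37 °C.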
DT40 TDP1 CPT = qHTS for Inhibitors of human tyrosyl-DNA phosphodiesterase 1 (TDP1): qHTS in cells in presence of CPT. 12% of 420,000 active. AID 686979, 2013. Potency, µM (doses to about 46.2 µM), hits mostly inhibitors. chicken DT40 Tdp1-/-;hTDP1 cells + 20 nM CPT, ATP luminescence, 48 h; also: nearly all actives have a fitted effect of over 55% in size
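Chicken DT40 Tdp1-/- cells complemented with human TDP1, 400 cells/well, exposed to compounds plus 20 nM camptothecin for at least 48 h at 37 C; viability read as ATP content by CellTiter-Glo luminescence.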
IL1B secr inh = qHTS for Inhibitors of Inflammasome Signaling: IL-1-beta AlphaLISA Primary Screen | THP-1 LPS/ATP IL-1B secretion, AlphaLISA, 16 h; active compounds read low | activity change, % at 57.5 µM | 4.7% of 360,000 active | AID 743279, 2014; in the data active = activity change below about -50%; inconclusive = mostly about -30% to -49%
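THP-1 cells pretreated 1 hr with compounds (up to 57.5 uM final), then stimulated with LPS (250 ng/mL final) plus ATP (1.25 mM final); secreted IL-1B measured by AlphaLISA after 16 hr, decreased signal indicating inhibition.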
A number is an active result; i = inactive; ? = inconclusive; nt = no result shown; [ ] = dose if it differs, or a comment. Sampled rows, rich in hits. Any-hit rate of the full collection: about 19%. Unless noted, calls follow the shape of the dose curve; as a rule, active = well fitted curve in the direction sought with a large enough effect; inconclusive = small, poorly fitted or top-dose-only effect, or another doubt; inactive = no such curve, though single readings can be large; an effect the other way counts as inactive or inconclusive.

SMILES	HT1080 IDH1KD tx	HT1080NT lethal	TDP1 cell noCPT	DT40 TDP1 CPT	IL1B secr inh
C=C/C(C)=C/CC1C(=C)CCC2C(C)(C(=O)O)CCCC12C (stereo not drawn)	i	i	i	i	i
COCCNc1nc(Oc2cccc3ccccc23)c2sccc2n1	?	?	16.4µM	11.6µM	i
O=C(Nc1ccc(C(F)(F)F)cc1)C1CCCCN1S(=O)(=O)c1ccccc1 (stereo not drawn)	i	i	29µM	9.2µM	i
O=C(C1CCN(Cc2ccc(F)cc2)CC1)N(CCc1ccccc1)Cc1ccccc1	i	i	16µM	23µM	-89
c1ccc(Sc2ccncc2)cc1	i	i	i	i	i
Cc1ccc(NC(=O)CS(=O)CC(=O)Nc2ccc(N3CCOCC3)cc2)cc1Cl (stereo not drawn)	i	?	29µM	21µM	i
CC(C)C[C@H]1CN([C@@H](Cc2ccccc2)CN2CCC[C@H]2CN2C(=O)C(=O)NC[C@@H]2Cc2ccccc2)C(=O)C(=O)N1CCc1ccccc1	i	i	?	?	i
COc1ccc(C[C@@H]2CN3C(=NC[C@@H]3Cc3ccc(O)cc3)N2C[C@H](C)NC(=O)CCC2CCCCC2)cc1	i	i	5.17µM	5.8µM	?
Nc1nc(=S)c2[nH]c(=S)[nH]c2[nH]1	?	i	i	i	i
COCCNCCOCCOc1ccc(Cl)c(C)c1	i	i	?	?	i
COc1ccc(Cn2c(SCc3ccc(C)cc3)nc3cc(OC)c(OC)cc3c2=N)cc1Cl	23.1µM	20.6µM	2.31µM	4.11µM	-121.4
O=C(NCC1CCN(C(=O)c2c(F)c(F)c(F)c(F)c2F)CC1)c1c(F)c(F)c(F)c(F)c1F	i	i	?	?	i
COc1cc2ccccc2cc1C(=O)NCC(c1cccs1)N(C)C (stereo not drawn)	?	i	16µM	?	-76
CCn1c(NCc2ccc(OC)c(OC)c2)nc2ccccc21	nt	nt	9.2µM	?	nt
Cc1cc(=O)[nH]c2c1cnn2Cc1ccccc1	i[9.24 µM]	i	i	?	i
COc1ccc(-c2noc(C3CCCN(C(=O)c4ccccc4)C3)n2)cc1 (stereo not drawn)	i	?	?	?	i
Oc1ccc(-c2cnc(-c3ccc(O)cc3)nc2)cc1	0.21µM	?	?	i	i
Cc1oc2c(cc(NS(=O)(=O)c3ccc(C(C)C)cc3)c3ccccc32)c1C(=O)O	i	i	i	i	i
Cc1ccc(C(=O)Nc2nnc(-c3ccncc3)o2)cc1	i	i	?	?	i
O=C1N(Cc2ccccc2)c2ccc(Br)cc2[C@]12C[C@H](O)CO2	i	i	?	i	i
CN1CCc2c(OCC(=O)N3CCCc4ccccc43)cccc2C1=O	i	i	29µM	i	i
CCN1CCN(c2nc3c(c(=O)n(C)c(=O)n3C)n2CCSc2nccc(C)n2)CC1	i	i	?	i	i
CC(C)c1ccc(CN2CCC2(C)C(=O)Nc2ccc3c(c2)OCO3)cc1 (stereo not drawn)	?	?	8.2µM	?	i
CN(C(=O)c1ccc(NC(=O)Cc2cccc(NC(=O)C3CCCN(C(=O)CCc4ccccc4)C3)c2)cc1)C1CC1 (stereo not drawn)	i	i	?	?	i
COC(=O)CN1C(C)=Nc2ccc(C)cc2C1c1ccccc1 (stereo not drawn)	i	i	i	i	-53.1
SMILES	HT1080 IDH1KD tx	HT1080NT lethal	TDP1 cell noCPT	DT40 TDP1 CPT	IL1B secr inh
CCSc1ncc(Cl)c(C(=O)Nc2ccc(S(=O)(=O)N3CCCCC3CC)cc2)n1 (stereo not drawn)	nt	nt	6.51µM	10.3µM	nt
Nc1ncnc(N)c1NC(=O)c1cc(Cl)c(OCc2ccccc2)c(Cl)c1	i	i	i	i	i
N#C/C(=C(/O)CCl)c1nc(-c2ccccc2)cs1	i	i	15µM	13µM	-57
CCCC1CCC(c2ccc(/C(N)=N/O)cc2)CC1 (stereo not drawn)	i	i	15µM	?	?
Cc1cccc(OCC(=O)N(Cc2ccccc2)c2c(N)n(Cc3ccccc3)c(=O)[nH]c2=O)c1	i	i	?	18.4µM	?
Cc1ccc(S(=O)(=O)N2CCC(N3CCN(C)CC3)CC2)cc1Cl	i	i	?	i	i
Cc1ccc(C(=O)NCCNS(=O)(=O)c2ccccc2[N+](=O)[O-])cc1	i	i	i	i	i
O=C(NCCC(=O)N1CCN(c2ccccn2)CC1)c1ccc([N+](=O)[O-])cc1	i	i	i	i	i
C#CCOCCOCCOCCNc1nc(N2CCN(C(=O)CCCCCCCCCCNC(=O)[C@H]([C@@H](C)CC)n3cc(CCCCCN)nn3)CC2)nc(N2CCN(C(=O)CCCCCCCCCCNC(=O)[C@H](CO)n3cc(CCCCCN)nn3)CC2)n1	?	?	?	?	-83
COc1ccc(-c2nc3ccc(C)cn3c2CC(C)(C)C)cc1OC	?	i	21µM	18µM	i
Cc1cccc(NS(=O)(=O)c2ccc(C3CCCCC3)cc2)c1	?	?	14.6µM	20.6µM	i
CCOc1ccc(/C=C/C2=Cc3c(sc(NC(=O)CSc4n[nH]c(N)n4)c3C#N)C(C)(C)C2)cc1	?	?	14.6µM	13µM	-92.6
CCOc1ccc(C(=O)Nc2ccc3oc(-c4ccc5ccccc5c4)nc3c2)cc1	nt	nt	?	3.66µM	nt
COc1ccccc1-c1cnc2c(Nc3cccc(OC(F)(F)C(F)F)c3)nccn12	i	i	?	?	i
COc1cc(/C=N/Nc2nncn2/N=C/c2ccc(O)c(OC)c2)ccc1O	15µM	21µM	?	?	i
COc1cc(NC(=O)c2cc3ccccc3cc2OC)ccc1NC(=O)c1cccs1	i	i	13µM	23µM	-69
CC(C)N(O)C(=O)NC(C)(C)C	i	i	i	i	i
CCc1ccc(CNC(=O)c2cnc3c(C)cccn3c2=O)cc1	nt	nt	?	i	nt
O=C(Cn1nc(-c2ccccc2)oc1=O)OCC(=O)c1ccccc1	i	i	?	i	i
COc1ccc(CC2S/C(=N/N=C/c3ccc(O)cc3)NC2=O)cc1 (stereo not drawn)	i	i	i	i	i
CCCCCCOc1ccc(/C=c2\s/c(=C(/C#N)C(=O)NCc3ccco3)n(-c3ccccc3)c2=O)cc1	i	i	6.51µM	2.91µM	i
COc1cc(CNC(=O)c2cc(-c3ccc(F)cc3C)n[nH]2)cc(OC)c1	i	i	?	?	i
COc1cccc(CNC(=O)C2CCN(c3nnc(-n4c(C)ccc4C)s3)CC2)c1	nt	nt	15µM	?	nt
